# Screening data (PubChem)
# Hits are enriched below; roughly 5.4% of the tested compounds scored in any of these assays.
# rCAG RNA binder: molecules binding r(CAG) RNA repeats; inhibition, % at 3 µM; 370,000 tested, 1.3% active; r(CAG) RNA repeat, TO-PRO-1 dye displacement fluorescence;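 active = inhibition above the plate cutoff, the mean of all test compounds on that plate plus 3 SD, cut at about 35% in these data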;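 also: 0% = DMSO alone and 100% = 100 µM mitoxantrone as full dye displacement; higher means more dye released from RNA so lower well fluorescence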
# aDG glyco act: alpha-DG glycosylation activation; activation, % at 10 µM; Pro5-aDG cells, alpha-DG glycosylation AlphaScreen (IIH6); 0% Pro5, 100% B10-LARGE cell signal; 360,000 tested, 0.22% active;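 active = activation of at least 8% versus controls, or a plate z-score of at least 8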;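 also: Pro5 are CHO cells carrying HIG-tagged alpha-DG that lacks glycosylation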
# ALR inh: human ALR oxidase inhibition via reduced H2O2; P55789; purified ALR, DTT oxidation, H2O2 HRP-luminol luminescence; inhibition, % (concentration not given with the values); 290,000 tested, 3.8% active;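 active = mean replicate inhibition above about 79%, with every replicate also reaching it, limit read from the data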
# PHOSPHO1 block: PHOSPHO1 (human) inhibition; Q8TCT1; recombinant PHOSPHO1, absorbance phosphatase assay; AID 1565; 290,000 tested, 1.1% active; inhibition, % at 13.3 µM; in the data active = inhibition above about 60%
# Target sequence (Q8TCT1 whole entry, looked up): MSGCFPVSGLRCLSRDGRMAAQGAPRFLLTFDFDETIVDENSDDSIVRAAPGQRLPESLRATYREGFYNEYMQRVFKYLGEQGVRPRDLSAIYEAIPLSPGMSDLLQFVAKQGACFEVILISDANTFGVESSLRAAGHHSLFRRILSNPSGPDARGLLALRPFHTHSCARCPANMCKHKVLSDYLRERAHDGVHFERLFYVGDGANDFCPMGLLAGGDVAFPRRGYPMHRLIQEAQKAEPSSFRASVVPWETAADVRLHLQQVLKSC
# APOBEC3G inh: inhibitors of human APOBEC3G DNA deaminase; 330,000 tested, 0.28% active; AID 493012; Q9HC16; recombinant A3G, ssDNA deamination FAM/TAMRA fluorescence; inhibition, % at 20 µM;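 active = inhibition of at least 40% at 20 µM, with no more than 30% in the related APOBEC3A deaminase screen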;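 also: plate controls were DMSO wells with A3G for no effect and wells lacking A3G enzyme for full effect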
# A3A deaminase: inhibitors of human APOBEC3A DNA deaminase; P31941; recombinant A3A, FAM/TAMRA ssDNA deamination fluorescence; inhibition, % at 20 µM; 330,000 tested, 0.41% active; AID 493011;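 active = at least 40% inhibition at 20 µM here, with at most 30% in a related deaminase screen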;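 also: plate controls were A3A with DMSO for no effect and wells lacking A3A enzyme for full effect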
# An asterisk follows results filed as active; ? = inconclusive; . = no result given.
SMILES,rCAG RNA binder,aDG glyco act,ALR inh,PHOSPHO1 block,APOBEC3G inh,A3A deaminase
C=CCN(C(=O)[C@@H](CCCC)[C@@H](O)c1ccc(C(C)=O)cc1)c1ccccc1,-1,.,.,.,.,.
C=CCN1[C@H](C)COc2cc(N3CCSCC3)ccc2S1(=O)=O,-1,.,.,.,.,.
S=c1[nH]nc(-c2ccc(Br)o2)n1Cc1ccccc1,.,0,64,-36,21,-4
N=C1/C(=C\c2ccc(Br)o2)C(=O)N=C2SC(CC(=O)N3CCCCC3)=NN12,18,0,97*,22,13,33
CN(Cc1ccccc1)C(=O)OCc1cn(Cc2cccc(F)c2F)nn1,-1,.,.,.,.,.
CCN(CC)c1ccc(C=Nc2ccc(N(C)C)cc2)c(O)c1,12,0,98*,38,7,-1
COc1ccc(Cc2c(-c3cccc(Cl)c3)nc3ccc(C)cn23)c(C)c1,8,0,.,.,.,.
C#CCN1C(=O)[C@@](O)(c2cccn2C)c2cc(F)ccc21,1,.,.,.,.,.
Cc1ccc(NC(=O)c2ccco2)nc1,0,0,.,.,.,.
O=C(O)C1=CC2C=C(Cl)C=CC2OC1=O (configuration not stated),3,0,.,.,.,.
O=C(NCc1n[nH]c(=S)n1-c1cccc(Cl)c1)c1ccc(S(=O)(=O)N2CCCCC2)cc1,25,0,26,-80,6,1
CCOC(=O)c1cc(NC(=O)CSCCO)ccc1Cl,1,0,99*,7,0,-3
O=C(CSc1nc2ccccc2s1)NCc1ccc2c(c1)OCO2,1,0,98*,-22,-3,5
CC(Oc1ccc(Cl)cc1Cl)C(=O)Nc1ccc(O)cc1 (configuration not stated),0,0,98*,18,-3,0
CC(C)(C)c1cn(-c2ccccc2)c(=S)[nH]1,-3,1,?,76*,9,-2
CC(C)=C(NC(=O)c1ccccc1)C(=O)NCCc1nc2ccccc2[nH]1,-1,0,-11,64*,-6,-4
CCOC(=O)c1ccc(S(=O)(=O)NNC(=O)c2cccc(N(C)C)c2)cc1,0,0,82*,4,-10,2
O=C(NC(=S)NNC(=O)c1ccco1)c1ccccc1,2,0,88*,-146,8,-2
CCc1ccc(NC(=O)CN(C)S(=O)(=O)c2ccc3[nH]c(=O)oc3c2)cc1,.,0,2,-10,5,1
O=C(CCc1ccccc1)NNC(=S)NC(=O)c1ccccc1,2,0,98*,53,22,-6
CCOC(=O)Cc1csc(NC(=O)c2sc3nc4ccc(C)cc4cc3c2N)n1,21,0,99*,32,-5,-3
Cc1cc(C)cc(C(=O)OCCCN(C)C2CN(Cc3cn(Cc4cccc(F)c4)nn3)S(=O)(=O)C2)c1 (configuration not stated),2,.,.,.,.,.
CC(=O)Oc1ccc(C(=O)c2ccccc2)c(OC(C)=O)c1,-4,-1,98*,-14,-3,-2
CCCN1CCN(CCCNC(=O)C2CCN(c3nnc(-n4c(C)ccc4C)s3)CC2)CC1,-5,-1,12,65*,-6,-4
NC(=O)c1ncn([C@@H]2O[C@H](C(=O)Nc3ccc(C(=O)N4CCCCC4)cc3)[C@@H](O)[C@H]2O)n1,1,.,.,.,.,.
CNc1nnc(CSc2nc3ccccc3s2)s1,0,0,99*,-2,-5,1
Cc1ccccc1C(=O)N1CCC[C@@H]1C(=O)N1CCC[C@H]1C(=O)NCc1ccccc1,-2,.,.,.,.,.
CC(C)(C)NC(=O)CSc1nc2ccc(Nc3nc(N4CCOCC4)nc(N4CCOCC4)n3)cc2s1,8,0,99*,16,2,4
O=C(OCc1ccccc1)Oc1cncc(C(=O)O)c1,1,0,98*,-3,-2,-3
